Experimental data as given in the supplement of paper PMC9694430.
Counter-ions that a name gives are not always drawn.

Assays:
Assay in all cases: thermal shift delta Tm vs DMSO control; higher = stronger stabilization (binding)
Settings in all cases: 12.5 µM; protein concentration 2 µM
[1] = test system: LOC_OS04G57630-cb004
Procedure, shortened: (§1)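 Heating from 25°C to 95°C at 0.05°C/s, fluorescence was recorded for 19.5 μl wells of 2 μM E. coli-expressed, purified rice kinase domain in 100 mM potassium phosphate pH 7.5, 150 mM NaCl, 10% glycerol and 5 × SYPRO Orange with compound in DMSO. Boltzmann fits gave melting temperatures for this differential scanning fluorimetry assay. The shift reported is the mean of three replicates against the DMSO-only protein.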

[2] = test system: LOC_OS05G07850-cb002
Procedure, shortened: as §1

[3] = test system: LOC_OS05G16824-cb004
Procedure, shortened: as §1

[4] = test system: LOC_OS05G28520-cb001
Procedure, shortened: as §1

[5] = test system: LOC_OS05G30820-cb001
Procedure, shortened: as §1

[6] = test system: LOC_OS05G43570-cb004
Procedure, shortened: as §1

[7] = test system: LOC_OS06G16330-cb003
Sequence of LOC_OS06G16330-cb003 (as listed by the source): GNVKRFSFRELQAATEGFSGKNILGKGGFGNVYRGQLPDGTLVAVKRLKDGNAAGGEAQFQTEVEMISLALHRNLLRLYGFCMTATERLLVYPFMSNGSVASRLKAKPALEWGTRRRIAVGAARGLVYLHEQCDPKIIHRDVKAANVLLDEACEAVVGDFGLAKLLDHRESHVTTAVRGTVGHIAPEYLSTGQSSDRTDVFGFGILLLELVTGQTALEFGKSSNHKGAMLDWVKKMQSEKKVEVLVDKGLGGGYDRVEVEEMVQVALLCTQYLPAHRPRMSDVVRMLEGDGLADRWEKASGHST
Procedure, shortened: as §1

[8] = test system: T1, LOC_OS06G22820-cb001
T1 sequence (whole entry): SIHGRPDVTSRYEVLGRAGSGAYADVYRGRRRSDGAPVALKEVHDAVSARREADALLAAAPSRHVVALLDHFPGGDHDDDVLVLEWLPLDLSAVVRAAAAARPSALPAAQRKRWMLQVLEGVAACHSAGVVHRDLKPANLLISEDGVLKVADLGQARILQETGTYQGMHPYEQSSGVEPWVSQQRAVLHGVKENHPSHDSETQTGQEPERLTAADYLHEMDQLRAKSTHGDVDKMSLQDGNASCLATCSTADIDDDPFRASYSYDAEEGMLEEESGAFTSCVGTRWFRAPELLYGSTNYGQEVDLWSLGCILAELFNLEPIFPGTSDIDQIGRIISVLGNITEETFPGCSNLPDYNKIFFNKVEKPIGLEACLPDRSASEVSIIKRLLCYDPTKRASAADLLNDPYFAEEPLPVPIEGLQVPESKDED
Procedure, shortened: as §1

[9] = test system: LOC_OS07G06570-cb004
Procedure, shortened: as §1

[10] = test system: LOC_OS07G07230-cb001
Procedure, shortened: as §1
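Further: purified Escherichia coli-expressed rice kinase domain construct.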

SMILES | thermal shift delta Tm [1] [°C] | thermal shift delta Tm [2] [°C] | thermal shift delta Tm [3] [°C] | thermal shift delta Tm [4] [°C] | thermal shift delta Tm [5] [°C] | thermal shift delta Tm [6] [°C] | thermal shift delta Tm [7] [°C] | thermal shift delta Tm [8] [°C] | thermal shift delta Tm [9] [°C] | thermal shift delta Tm [10] [°C]
OCCn1cc(-c2cnc3nnn(Cc4ccc5ncccc5c4)c3n2)cn1 | -0.21 | 0.33 | -2.44 | 0.66 | 0.46 | 0.28 | -0.29 | 0.46 | 0.2 | 0.97
CC(C)NC(=O)COc1cccc(-c2nc(Nc3ccc4[nH]ncc4c3)c3ccccc3n2)c1 | 0.57 | 1.61 | -3.52 | 0.71 | 0.73 | 0.42 | 0.58 | 0.84 | 0.26 | -0.31
Cn1cc(/C=C2\C(=O)Nc3cccnc32)c2ccccc21 | 2.07 | 9.12 | 10.2 | 0.86 | 0.81 | 0.41 | 7.67 | 0.62 | 1.66 | 0.42
Nc1nccc(Oc2ccc3c(C(=O)Nc4cccc(C(F)(F)F)c4)cccc3c2)n1 | 0.43 | -1.62 | -1.01 | 0.93 | 0.73 | 0.58 | 0 | 0.99 | 1.61 | 0.15
CN1CCN(Cc2ccc(NC(=O)Nc3ccc(Oc4ccnc(N)n4)cc3)cc2C(F)(F)F)CC1 | 6.19 | 11.9 | -5.04 | 0.9 | 0.74 | 1.72 | 5.38 | 0.66 | 0.91 | -1.04
Cn1cc(C2=C(c3ccc(Cl)cc3Cl)C(=O)NC2=O)c2ccccc21 | 0.28 | 2.36 | 0.19 | 2.17 | 0.49 | 0.84 |  | 1.02 | 2.2 | 0.68
CO[C@H]1C[C@@H]2CC[C@@H](C)[C@@](O)(O2)C(=O)C(=O)N2CCCC[C@H]2C(=O)O[C@H]([C@H](C)C[C@@H]2CC[C@@H](OCCO)[C@H](OC)C2)CC(=O)[C@H](C)/C=C(\C)[C@@H](O)[C@@H](OC)C(=O)[C@H](C)C[C@H](C)/C=C/C=C/C=C/1C [Everolimus (RAD001)] | -0.03 | -0.04 | 1.13 | 0.62 | 0.41 | 0.57 | 0.13 | 1.04 | 0.88 | -1.46
O=C(Nc1cc(C(F)(F)F)cc(C(F)(F)F)c1)c1cc(Cl)ccc1O | -0.05 | -0.13 | -0.94 | 0.78 | 0.67 | 0.76 | 0.52 | 0.91 | 1.68 | -0.11
Cc1ccccc1-n1c(Cn2nc(-c3cccc(O)c3)c3c(N)ncnc32)nc2cccc(C)c2c1=O |  | 0.71 | -1.12 | 0.91 | 0.79 | 0.31 |  |  |  | 1
CC1(C)OCCn2c1nc1c(N3CCOCC3)nc(-c3cnc(N)nc3)nc12 | 0.29 | 1.01 | -0.61 | 0.5 | 0.57 | 0.76 | 2.07 | 0.14 | 1.2 | 0.43
O=C1Nc2ccccc2/C1=C1/Nc2ccccc2C1=O [Indirubin] | 0.28 | 5.1 | -2.11 | 0.79 | 1.11 | 0.4 | 0.35 | 0.47 | 1.39 | 0.66
Cc1cn(-c2cc(NC(=O)c3ccc(C)c(Nc4nccc(-c5cnccn5)n4)c3)cc(C(F)(F)F)c2)cn1 [Radotinib] | 0.16 | -1.11 | 0.06 | 0.56 | 0.41 | 0.62 | -0.09 | 0.69 | 1.06 | 0.23
Cc1[nH]c(/C=C2\C(=O)Nc3ccccc32)c(C)c1CCC(=O)O [Orantinib (TSU-68, SU6668)] | 0.84 | 9.92 | 0 | 0.62 | 1.03 | 0.68 |  | 0.6 | 1.28 | 0.28
CN(C)Cc1cccc(N/C(=C2\C(=O)Nc3cc(C(N)=O)ccc32)c2ccccc2)c1 | 0.27 | 5.34 | 2.95 | 0.22 | 0.46 | 0.7 | 0.53 | 0.79 | 1.03 | 0.16
CNC(=O)Nc1ccc(-c2nc(N3CC4CCC(C3)O4)c3cnn(C4CCC5(CC4)OCCO5)c3n2)cc1 | 0.62 | 0.66 | -1.09 | 0.58 | 0.69 | 0.65 | -0.11 | 0.61 | 0.67 | 0.15
CN(C)S(=O)(=O)c1ccc2c(c1)/C(=C/c1cc3c([nH]1)CCCC3)C(=O)N2 | 1.35 | 7.38 | -3.8 | 1.28 | 1.28 | 0.71 |  | 1.01 | 1.01 | 0.86
Cc1ccc(Nc2cc(N[C@@H]3CCCC[C@@H]3N)nnc2C(N)=O)nc1C | -0.04 | 6.83 | 5.76 | 0.7 | 1.49 | 0.67 | 4.95 | 1.48 | 1.39 | 0.12
Cc1cc(O)c2c(c1)C(=O)c1cccc(O)c1C2=O [Chrysophanic Acid] | -0.6 | 1.45 |  | 0.74 | 0.15 | -0.12 | -0.34 | -0.85 | 1.81 | -0.41
Cn1sc(=O)n(Cc2ccccc2)c1=O | -1.01 | -2.47 | 4.99 | 1.84 | 0.45 | 0.04 |  | 0.72 | 0.43 | -0.42

SMILES | thermal shift delta Tm [1] [°C] | thermal shift delta Tm [2] [°C] | thermal shift delta Tm [3] [°C] | thermal shift delta Tm [4] [°C] | thermal shift delta Tm [5] [°C] | thermal shift delta Tm [6] [°C] | thermal shift delta Tm [7] [°C] | thermal shift delta Tm [8] [°C] | thermal shift delta Tm [9] [°C] | thermal shift delta Tm [10] [°C]
Cc1[nH]c(/C=C2\C(=O)Nc3ccc(S(=O)(=O)N(C)c4cccc(Cl)c4)cc32)c(C)c1C(=O)N1CCN(C)CC1 | 0.72 | 9.11 |  | 0.18 | 0.55 | -0.03 | -6.47 | 1 | 0.23 | 0.81
Cc1ncc(CCCN(C)C)cc1Nc1ncc2c(n1)-c1ccc(C(F)(F)F)cc1NC(=S)C2 | -0.2 | -0.13 | 3.13 | 0.71 | 0.52 | 0.48 | 0.15 | 0.79 | 1.65 | 0.32
CNC(=O)c1cc(Oc2ccc(NC(=O)Nc3ccc(Cl)c(C(F)(F)F)c3)cc2)ccn1 [Sorafenib Tosylate] | 1.2 | 9.63 | 1.35 | 1.33 | 0.5 | 1.5 | 1.91 | 2.15 | 1.66 | 0.6
Oc1ccc(-c2nc(-c3ccc(F)cc3)c(-c3ccncc3)[nH]2)cc1 | 0.57 | 1.26 |  | 1.33 | 0.88 | 1.13 | 0.09 | 0.97 | 1.08 | 0.48
Cc1nc2c(-c3cnc(N)nc3)nc(N3CCOCC3)nc2n1C(C)C | 0.5 | 2.64 | 0.17 | 0.5 | 0.32 |  |  |  | 1.35 | -0.09
OCCn1cc(-c2ccc3c(c2)CC/C3=N\O)c(-c2ccncc2)n1 | 0.24 | 2.18 | 0.35 | 1.1 | 0.48 | 0.5 | 0.46 | 0.85 | 0.92 | 0.21
Nc1ncccc1-c1nc2ccc(-c3ccccc3)nc2n1-c1ccc(C2(N)CCC2)cc1 [Miransertib (ARQ 092) HCl] | -0.29 | 1.08 | -5.68 | -0.2 | 0.04 | 0.09 | -0.91 | 0.24 | 1.32 | 0.36
CC(C)(C)c1ccc(S(=O)(=O)/C=C/C#N)cc1 | 0.92 | 0.97 |  | -0.58 | -0.04 | 0.04 | 0.83 | -0.39 | 0.39 | -0.18
N#CCNC(=O)c1ccc(-c2ccnc(Nc3ccc(N4CCOCC4)cc3)n2)cc1 [Momelotinib (CYT387)] | 3.11 | 11.6 | 3.39 | 0.59 | 0.75 | 0.76 | 7.69 | 0.49 | 0.77 | 0.53
CNC(=O)c1cc(Oc2ccc3nc(N[C@@H]4CCCC[C@H]4O)sc3c2)ccn1 | 0.41 | 0.33 | 2.01 | 0.77 | 0.47 | 0.57 | 0.27 | 0.57 | 0.18 | 0
C#Cc1cccc(Nc2ncnc3cc4c(cc23)OCCOCCOCCO4)c1 [Icotinib] | 1.01 | 8.46 | -0.7 | 0.87 | 0.31 | 0.43 | 3.06 | 0.81 | 1 | 0.07
CCn1c2ccccc2c2cc(Nc3ccnc(NCCCN4CCOCC4)n3)ccc21 | 0.23 | 3.68 | -1.41 | 0.55 | 0.41 | 0.2 | 0.02 | 0.32 | 1.17 | 0.72
CCCCCCCCCCCCCCCCn1cc[n+](Cc2ccccc2)c1C | -3.77 | 0.19 |  | -2.62 | -1.41 | -3.26 | -4.53 | -0.65 | -1.18 | -0.82
CS(=O)(=O)CCNCc1ccc(-c2ccc3ncnc(Nc4ccc(OCc5cccc(F)c5)c(Cl)c4)c3c2)o1 | -0.1 | 1.34 | -0.68 | 0.97 | 0.44 | 0.61 | -0.63 | 1.04 | 0.83 | 0.48
COc1nccc(-c2c(-c3ccc(F)cc3)ncn2C2CCC(O)CC2)n1 (stereo unspecified) | 0.18 | -0.01 | 1.52 | 0.58 | 0.26 | 0.65 | 0.57 | 0.43 | 0.69 | -0.08
C=CC(=O)N[C@H]1CCOC[C@H]1Nc1ncc2cc(-c3c(Cl)c(OC)cc(OC)c3Cl)ccc2n1 | 0.02 | 0.63 |  | 0.07 | 0 | -0.08 | -0.57 | 0.4 | 0.52 | 0.76
Cn1cc(-c2ccc(F)c(C(F)(F)F)c2)nc1C1CCN(c2ncnc3[nH]ncc23)CC1 | 0.14 | 0.42 | -7.63 | 0.22 | 0.54 | 0.45 | 0.11 | 0.36 | 0.72 | 0.63
CCCCCCCCCCCCCCCCCCOP(=O)([O-])OC1CC[N+](C)(C)CC1 [Perifosine (KRX-0401)] | -0.56 | -0.07 |  | -1.23 | -0.15 | -0.61 |  | 0.39 | -2.82 | -2.65
